Measured values reported in PubChem BioAssay (NCATS).
Inconclusive results are not listed. Calls of active or inactive are those of the source. The call rests on the fitted dose curve; in most records, active means well fitted curve in the direction sought with a large enough effect; inconclusive means small, poorly fitted or top-dose-only effect, or another doubt; inactive means no such curve, though single readings can be large; an effect the other way counts as inactive or inconclusive.

Legend:
[1] = qHTS of pediatric cancer cell lines to identify multiple opportunities for drug repurposing: Primary screen for U-2 OS cells (AID 1347096); further: nearly all actives have a fitted effect of over 50% in size
Method in brief: (§1)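 Cells (500-1,000/well) rested 5 h, then received compounds for 48 h; metabolically active cells were measured by CellTiter-Glo luminescence. Final concentrations spanned up to 46 µM (MIPE, 11-point) or 0.59 nM-46 µM (NPC, 8-point) in primary screens, 11-point in follow-ups.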

[2] = qHTS of pediatric cancer cell lines to identify multiple opportunities for drug repurposing: Primary screen for Saos-2 cells (AID 1347097); further: nearly all actives have a fitted effect of over 40% in size
Method in brief: (§2)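 ATP-based luminescence (CellTiter-Glo) quantifies viability after a 48-hour exposure. Compounds are dosed across 8 or 11 final concentrations; DMSO and 2.3 µM bortezomib serve as controls.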

[3] = qHTS of pediatric cancer cell lines to identify multiple opportunities for drug repurposing: Primary screen for SK-N-SH cells (AID 1347098);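 further: DMSO served as neutral control and bortezomib at 2.3 µM as positive control; nearly all actives have a fitted effect of over 65% in size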
Method in brief: as §1

[4] = qHTS of pediatric cancer cell lines to identify multiple opportunities for drug repurposing: Primary screen for NB1643 cells (AID 1347099); further: nearly all actives have a fitted effect of over 50% in size
Method in brief: as §2

[5] = qHTS of pediatric cancer cell lines to identify multiple opportunities for drug repurposing: Primary screen for LAN-5 cells (AID 1347100)
Method in brief: as §1

[6] = qHTS of pediatric cancer cell lines to identify multiple opportunities for drug repurposing: Primary screen for BT-12 cells (AID 1347101); further: nearly all actives have a fitted effect of over 25% in size
Method in brief: as §1

[7] = qHTS of pediatric cancer cell lines to identify multiple opportunities for drug repurposing: Primary screen for Rh18 cells (AID 1347102); further: nearly all actives have a fitted effect of over 65% in size
Method in brief: as §1

[8] = qHTS of pediatric cancer cell lines to identify multiple opportunities for drug repurposing: Primary screen for OHS-50 cells (AID 1347103); further: nearly all actives have a fitted effect of over 40% in size
Method in brief: as §1

[9] = qHTS of pediatric cancer cell lines to identify multiple opportunities for drug repurposing: Primary screen for RD cells (AID 1347104); further: nearly all actives have a fitted effect of over 55% in size
Method in brief: as §2

[10] = qHTS of pediatric cancer cell lines to identify multiple opportunities for drug repurposing: Primary screen for MG 63 (6-TG R) cells (AID 1347105); further: nearly all actives have a fitted effect of over 50% in size
Method in brief: as §2

[11] = qHTS of pediatric cancer cell lines to identify multiple opportunities for drug repurposing: Primary screen for Rh30 cells (AID 1347107); further: series mostly up to about 46 µM; nearly all actives have a fitted effect of over 75% in size
Method in brief: as §1

[12] = qHTS of pediatric cancer cell lines to identify multiple opportunities for drug repurposing: Primary screen for Rh41 cells (AID 1347108);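 further: series mostly up to about 46 µM; luminescence drop marks cytotoxic hits; nearly all actives have a fitted effect of over 70% in size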
Method in brief: as §2

[13] = qHTS of pediatric cancer cell lines to identify multiple opportunities for drug repurposing: Primary screen for control Hh wild type fibroblast cells (AID 1347106);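 further: series mostly up to about 46 µM; a drop in luminescence marks cytotoxicity and a rise apparent proliferation; nearly all actives have a fitted effect of over 55% in size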
Method in brief: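 Viability after 48 h compound treatment at 37C, 500-1,000 cells/well, read as ATP luminescence with CellTiter-Glo. Primary screens used 11-point (MIPE, 0.78 nM-46 µM) or 8-point (NPC, 0.59 nM-46 µM) final concentrations; follow-up screens used 11-point dilutions.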

Measured: Potency

C[C@H]1NCc2cc(-c3ccc4c(=O)c(C(=O)O)cn(C5CC5)c4c3OC(F)F)ccc21
not listed: [13]
inactive: all other assays above

CCc1cccc2c(CCO)c[nH]c12
not listed: [4]
inactive: all other assays above

Cc1c(C)c2c(c(C)c1OC(=O)CCC(=O)OCCO)CC[C@@](C)(CCC[C@H](C)CCC[C@H](C)CCCC(C)C)O2
inactive: [1] | [2] | [11]

CCCC(=O)O[C@]1(C(=O)CC)CC[C@H]2[C@@H]3CCC4=CC(=O)CC[C@]4(C)[C@H]3[C@@H](O)C[C@@]21C
not listed: [2] | [8] | [10] | [12]
inactive: all other assays above

c1ccc(C(O[C@H]2CCCN(CCc3ccc4c(c3)OCO4)C2)c2ccccc2)cc1
not listed: [3] | [8]
inactive: all other assays above

CC(NC(CCc1ccccc1)C(=O)O)C(=O)N1C(=O)N(C)CC1C(=O)O (centres undefined)
not listed: [4]
inactive: all other assays above

COc1cc(C(=O)NC2CCCNC2)cc(OC)c1OC (centres undefined)
not listed: [13]
inactive: all other assays above

CN1CCCN=C1/C=C/c1cccs1
inactive: all assays above

O=C(Nc1ccc(S(=O)(=O)N2CCOCC2)cc1)c1cc(Cl)ccc1NS(=O)(=O)c1ccc(Cl)s1
not listed: [2]
inactive: all other assays above

CC(C)C(=O)Nc1cccc(C(F)(F)F)c1
not listed: [11]
inactive: all other assays above

O=C(O)Cc1ccc(OCCNC[C@H](O)c2ccccc2)cc1
not listed: [12] | [13]
inactive: all other assays above
